# Laboratory results reported in the OligoGym collection.
# Target: HSPA1A
# Assay: pooled miR-30 sensor sort-seq; sequence = guide strand
# Settings: shRNA
# Also: reference of the scale not given here.
row,Sequence,sensor-assay potency score (higher = more potent)
1,TAAAAAGAAGAAATAGTCGTAA,0.289
2,AAATTGAGAACTGACAAACAGA,-0.814
3,TGCAAAGTCTTGAAGCTCCAAA,-0.87
4,TTCAACATTGCAAACACAGGAA,0.422
5,TTAAAAAGAAGAAATAGTCGTA,0.533
6,TTGTCGGCCTCGCTGATCTTGC,-1.46
7,TTGTCCAGCACCTTCTTCTTGT,0.221
8,TTCTTCTTGTCGGCCTCGCTGA,-0.634
9,TACTAGGAAATGCAAAGTCTTG,-1.4

# Target: HSPA1L
# Assay: as above
# Settings: shRNA
row,Sequence,sensor-assay potency score (higher = more potent)
1,TTAGTCAATACCATCGAAGAGA,-1.19
2,TTTATATTTCTCAGCATCCAGA,-0.719
3,AACTTAGTCAATACCATCGAAG,-0.727
4,TTTCTCAGCATCCAGAACCATG,-1.49
5,TTGGTTGTCAGAGTAGGTGGTG,0.316
6,TAATCTTGCCCTTCAAACCTTC,-0.52
7,TAGAGTTTTGTGATGATAGGGT,0.798
8,TTTATCAGACTCACTAATCTTG,0.0614
9,TAGGGTTACACATCTGCTCCAA,0.367
10,TAAGTCCAGCAATCACACCTGC,-0.0929
11,TTCTTAGCACATTAAGTCCAGC,-0.826
12,TTCTCTTATGATCAAACTCATC,-1.68
